For 38 molecules, outcome results are on record in PubChem BioAssay (EPA / NIEHS).

Structures are written as SMILES. Records with an inconclusive call do not appear. Activity calls are given as the source filed them. How the source made its calls: active means hit-call score of the fitted dose curve at least 0.9, where 1 is the maximum; inconclusive means response in the unintended direction; inactive means score below 0.9.

Chain of Estrogen-related receptor gamma (Homo sapiens) (P62508 whole entry, looked up): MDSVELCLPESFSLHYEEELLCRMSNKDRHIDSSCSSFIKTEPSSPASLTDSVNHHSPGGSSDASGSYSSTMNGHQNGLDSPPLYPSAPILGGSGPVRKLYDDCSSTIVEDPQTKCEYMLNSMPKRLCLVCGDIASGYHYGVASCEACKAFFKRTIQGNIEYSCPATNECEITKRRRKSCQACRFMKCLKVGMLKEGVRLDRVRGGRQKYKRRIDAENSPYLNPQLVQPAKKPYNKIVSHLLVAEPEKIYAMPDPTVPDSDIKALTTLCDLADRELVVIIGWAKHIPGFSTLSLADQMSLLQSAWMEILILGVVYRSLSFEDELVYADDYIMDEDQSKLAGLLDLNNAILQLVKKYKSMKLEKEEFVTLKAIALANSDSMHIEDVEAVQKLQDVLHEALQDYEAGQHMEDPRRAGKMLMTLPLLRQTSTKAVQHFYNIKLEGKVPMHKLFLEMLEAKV

In this test the target is Estrogen-related receptor gamma (Homo sapiens) (UniProt P62508). Kind of test: ATG_ERRg_TRANS: Attagene TRANS-FACTORIAL HepG2 Assay for human Estrogen-Related Receptor gamma (ERRg) (AID 2282977).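 Further: hits increase reporter signal over DMSO so potencies reflect activators.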 Conditions: HepG2 Attagene TRANS reporter, ERRg transactivation. As to the method:
ATG_TRANS is a cell-based, multiplexed-readout assay that uses HepG2, a human liver cell line, with measurements taken at 24 hours after chemical dosing in a 24-well plate.ATG_ERRg_TRANS is one of 30 assay component(s) measured or calculated from the ATG_TRANS assay. It is designed to make measurements of mRNA induction, a form of inducible reporter, as detected with fluorescence intensity signals by Reverse transcription polymerase chain reaction (RT-PCR) and Capillary electrophoresis technology.Data from the assay component ATG_ERRg_TRANS was analyzed into 1 assay endpoint. This assay endpoint, ATG_ERRg_TRANS, was analyzed in the positive analysis fitting direction relative to DMSO as the negative control and baseline of activity. Using a type of inducible reporter, measures of mRNA for gain-of-signal activity can be used to understand the reporter gene at the transcription factor-level as they relate to the gene ESRRG. Furthermore, this assay endpoint can be referred to as a primary readout, because this assay has produced multiple assay endpoints where this one serves a reporter gene function. To generalize the intended target to other relatable targets, this assay endpoint is annotated to the nuclear receptor intended target family, where the subfamily is steroidal.
Human liver HepG2 cells are transiently transfected with multiple reporter transcription units (MRTUs) in 6-well plates using FuGene 6 reagent (Roche; 3 ml FuGene/1 mg DNA). The MRTU constructs are regulated by a cis-regulating element (promoter). […] A major difference between the CIS and TRANS system is that in CIS activities of endogenous TFs are measured, whereas the TRANS assay evaluates changes in activities of exogenous, chimeric NR-Gal4 proteins. […] At the end of 24 hour incubation, total RNA was isolated using TriZol reagent (Invitrogen). The isolated RNA is then reverse-transcribed using oligo(dT) primer and Mo-MLV reverse transcriptase (Invitrogen) with DNAse I (Ambion) treatment for 30 min. The one-tenth of the produced cDNA was amplified by PCR using Taq DNA polymerase (Invitrogen) and two reporter sequence-specific primers. The PCR products were fluorescently labeled by primer extension with 6-arboxyfluorescein (6-FAM) 5'-labeled reporter sequence-specific primer (2 min at 95 C, 20 s at 68 C and 10 min at 72 C) and these products were digested with 5U of HpaI (New England Biolabs) for 2h at 37 C. The fragments were purified using Qiaquick PCR columns (Qiagen), analyzed on an ABI 3130xL genetic analyzer (Applied Biosystems) with peak positions identified by using a set of X-rhodamine (ROX)-labeled MapMarker1000 molecular weight standards (BioVentures). The raw capillary electrophoresis data was processed using Attagraph software (Attagene).
For the molecule `COP(=O)(OC)O/C(=C\Cl)c1cc(Cl)c(Cl)cc1Cl`, the outcome was inactive.

For `CN(C)P(=O)(N(C)C)N(C)C`, the call was inactive.

On to `Oc1c(I)cc(I)cc1I`, for which the result was inactive.

As for `CCc1ccccc1C`, the call was inactive. As to `COc1cccc(C=O)c1`, the molecule was called inactive. The value for `CC(C)C1CCC(Cc2ccc(Cl)cc2)C1(O)Cn1cncn1` (stereo not drawn) was “inactive”; that for `O=C(O)C(F)(F)C(F)(F)C(F)(F)C(F)(F)C(F)(F)C(F)(F)C(F)(F)C(F)(F)C(F)(F)C(F)(F)F` was “inactive”; that for `CCOP(=S)(OCC)Oc1ccc(S(C)=O)cc1` (stereo not drawn) was “inactive”. To `C[C@@H]1C[C@@H]([C@H](O)CC2CC(=O)NC(=O)C2)C(=O)[C@@H](C)C1` belongs “inactive”.

On to `COc1cc(-c2ccc(N)c(OC)c2)ccc1N`, for which the outcome was inactive. With `COP(=O)(OC)OC`, the outcome was inactive. For the molecule `BrCCBr`, the outcome was inactive. To `ClC1(Cl)C2(Cl)C3(Cl)C4(Cl)C(Cl)(Cl)C5(Cl)C3(Cl)C1(Cl)C5(Cl)C24Cl` (stereo not drawn) belongs “inactive”; to `O=S(=O)(c1ccc(Cl)cc1)c1ccc(Cl)cc1`, “inactive”.

In the case of `COc1ccccc1OC`, the result was inactive.

With `CCOP(=S)(OCC)SCCS(=O)(=O)CC`, the molecule was classed as inactive.

In the case of `CC(=O)C=C(C)C`, the result was inactive. To `OCc1ccco1` belongs “inactive”; to `C=CC(=O)N(C)C`, “inactive”. Regarding `Nc1cccc(Cl)c1`, the molecule was called inactive.

For the molecule `O=[N+]([O-])c1c(Cl)c(Cl)cc(Cl)c1Cl`, the molecule was called inactive. For the molecule `ClCCBr`, the result was inactive.

As to `O=C1C2(Cl)C3(Cl)C4(Cl)C(Cl)(Cl)C5(Cl)C3(Cl)C1(Cl)C5(Cl)C24Cl` (stereo not drawn), the outcome was inactive.

For the molecule `COP(=S)(OC)Oc1ccc(S(=O)(=O)N(C)C)cc1`, the result was inactive. Consider `CCC[CH2][Sn]([Cl])([Cl])[Cl]`, for which the outcome was inactive.

For `O=c1[nH]c(=O)[nH]c(=O)[nH]1`, the molecule was classed as inactive.

With `c1ccc(N=NNc2ccccc2)cc1`, the molecule was classed as inactive. As for `ClCC(Cl)CCl`, the molecule was classed as inactive. To `O=C(c1ccccc1)C(Cl)Cl` belongs “inactive”; to `O=[N+]([O-])c1ccc(O)c([N+](=O)[O-])c1`, “inactive”. The value for `CC(C)OC(=O)Nc1ccccc1` was “inactive”. To `NC(=O)O` belongs “inactive”; to `O=C(Nc1ccc2[nH]ccc2c1)c1cc2cc(F)ccc2n1Cc1cccc(F)c1`, “inactive”. For `CCN(CC)C(=O)Cl`, the molecule was classed as inactive. For the molecule `O=C1C(Cl)=C(Cl)C(=O)c2ccccc21`, the molecule was classed as inactive. On to `Nc1ncc([N+](=O)[O-])s1`, for which the call was inactive. Regarding `C(=NC1CCCCC1)=NC1CCCCC1`, the molecule was classed as inactive. As for `CCSC(C)CC1CC(=O)C(C(CC)=NOC/C=C/Cl)=C(O)C1` (stereo not drawn), the result was inactive.
